According to PubChem BioAssay AID1856 (The Scripps Research Institute Molecular Screening Center, 2009):
Out of some 1,300 compounds screened, fewer than 10 were called active. No rule for the calls is given here. Only a sample is shown.

System: metallo-beta-lactamase IMP-1 (Pseudomonas aeruginosa)
Assay: IMP-1 enzyme inhibition by VIM-2 hits – biochemical, epi-absorbance readout, triplicate, selectivity assay for selective VIM-2 inhibitor project, confirmation (AID 1856);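 also: 0% = enzyme with vehicle and 100% = vehicle without enzyme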
Settings: purified IMP-1, nitrocefin hydrolysis, epi-absorbance fluorescence; at 5.6 µM; stronger effect = higher value

inhibition, inactive:
C=CCn1c(-c2ccccc2OCC)n[nH]c1=S -2.2%
Cc1cc(NCc2ccco2)n2c(nc3ccccc32)c1C#N -3.37%
O=C(COc1cc2oc(=O)c3c(c2cc1Cl)CCC3)NCCCN1CCOCC1 -1.87%
CCN(CC)c1ccc2cc(C(N)=O)/c(=N\NC(=O)c3ccncc3)oc2c1 -2.41%
Cc1cccn2c(=O)c(C=O)c(Nc3ccc(S(N)(=O)=O)cc3)nc12 -3.66%
COc1nc(N=C(N)N)nc2c(C)cccc12 -3.85%
COc1cc(NC(=O)C2=C(C)OCCS2)c(Cl)cc1C(=O)NCCN1CCN(C)CC1 -2.62%
CCN1CCN(CCNC(=O)c2ccc3c(c2)NC(=O)/C(=C\c2ccc(OC)c(OC)c2)S3)CC1 -3.87%
Cn1c(-c2sccc2OCc2cccc(C(F)(F)F)c2)n[nH]c1=S -2.3%
CCOC(=O)N1CCN(C(=O)C2CCN(c3ncnc4c3sc3cccc(F)c34)CC2)CC1 -2.28%
Cc1cc(-c2ccc(/C=N/n3cnnc3)o2)c([N+](=O)[O-])cc1C -2.82%
CNC(=O)c1ccsc1NC(=O)c1ccc(S(=O)(=O)N2CCOCC2)cc1 -2.75%
Cc1cc(C)c2nc3nc(C)cc(C)c3c(N)c2c1 -3.37%
COc1ccc(-c2nn3c(-c4ccccc4)nnc3s2)cc1OC -2.66%
CCc1cc(=O)oc2cc(C)cc(OCC(=O)N3CCC[C@@H]3C(=O)O)c12 -3.22%
NC(=O)C1CCN(C(=O)COc2ccc3c4c(c(=O)oc3c2)CCC4)CC1 -2.5%
COc1cc(/C=N/Nc2nn3cnnc3c3ccccc23)cc(OC)c1OC -2.07%
Cc1cc([N+](=O)[O-])c(-c2ccc(/C=N/n3cnnc3)o2)cc1Cl -2.7%
COc1ccc(Nc2cc(C)nc(-n3nc(C)cc3C)n2)cc1 -4.36%
COc1cc(-c2nn3c(-c4cccc(C)c4)nnc3s2)cc(OC)c1OC -3.37%
CCN1CCCC1CNC(=O)c1cc2c(=O)n(C)c3ccccc3c2n1C (configuration not stated) -1.43%
COC(=O)c1c(NC(=O)c2ccc(S(=O)(=O)N3CCOCC3)cc2)sc2c1CCN(C(C)C)C2 -3.07%
Cc1nc2ccccc2c2oc(C(=O)NCCCN3CCC(C)CC3)cc12 -2.57%
O=C(NCCCN1CCOCC1)c1cnn2c(-c3ccccc3)cc(-c3ccccc3)nc12 -1.31%
CCOc1cc(/C=C2\SC(N3CCCC(C)C3)=NC2=O)ccc1O (configuration not stated) -1.58%
CN1CCN(c2ccc(NC(=O)c3ccc4c(c3)[nH]c(=O)n4Cc3ccc(F)cc3)cc2)CC1 -2.45%
Nc1cccc2c1C(=O)N(Cc1nnc(-c3ccccc3Br)o1)C2=O -1.84%
O=C(NC(=S)Nc1ccccc1C(=O)O)c1ccc(-c2ccc(Br)cc2)o1 -2.92%
Cn1c2ccccc2c(=O)c2c(O)cccc21 1.94%
O=c1[nH]c(-c2ccccc2)c(-c2ccccc2)[nH]1 -1.69%
COc1ccc(/C=N/N(C)C2=NS(=O)(=O)c3ccccc32)cc1OC -2.33%
CCOc1cc(/C=C2\SC(N3CCCCC3)=NC2=O)ccc1O -4.28%
CCN1CCN(C(=O)Cn2nc(C)n3c(cc4c(OC)cccc43)c2=O)CC1 -3.39%
Clc1cc(-c2ccc(/C=N/n3cnnc3)o2)ccc1Br -2.66%
Nc1nnc2c(C(F)(F)F)nc3ccccc3n12 -2.31%
Cc1ccc(Cl)cc1-c1ccc(/C=N/n2cnnc2)o1 -3.92%
COc1ccc(CCn2c(=N)c(C(=O)NCC3CCCO3)cc3c(=O)n4cccc(C)c4nc32)cc1OC (configuration not stated) -3.13%
COC(=O)c1ccc(-c2noc(CN(Cc3ccccn3)CC3CCCO3)n2)cc1 (configuration not stated) -4.37%
CCOCCCNc1c(CC)c(C)c(C#N)c2nc3ccccc3n12 -2.98%
O=C1Nc2cc(C(=O)N3CCC(N4CCCCC4)CC3)ccc2S/C1=C\c1ccccc1 -4.01%
CCC1CCCCN1CCCNC(=O)c1cc2c(Cl)nc3ccccc3c2s1 (configuration not stated) -2%
Cc1ccc2nc(C)c3c(c2c1)N(c1ccccc1)CC3 -3.39%
Fc1ccc(-c2ccc(CNCc3ccccn3)o2)cc1Cl -3.51%
CC(NS(=O)(=O)c1ccccc1)c1n[nH]c(=S)n1-c1ccccc1 (configuration not stated) -3.01%
Cn1c(=O)c2c(nc(N3CCOCC3)n2CCNC2=NCCC2)n(C)c1=O -2.77%
CCN(CC)CCOc1ccc2c(c1)C(=NNC(=O)c1ccccn1)c1cc(OCCN(CC)CC)ccc1-2 -6.88%
CC(=O)c1ccc(-c2ccc(Cn3c(C)nc4cc(N)c(C)nc43)cc2)cc1 -2.57%
CCCc1ccc(OCCNC(=O)c2ccco2)cc1 -3.83%
CN(C)CCNc1ccc(-c2n[nH]c(=O)c3ccccc23)cc1[N+](=O)[O-] -3.19%
COc1ccc(Cc2nnc(NS(=O)(=O)Cc3ccccc3)s2)cc1 -2.35%
CC(C)(C)CC(=O)Nc1nnc(SCC(=O)NCc2cccs2)s1 -4.47%
CC1CCCC(C)N1CCCNC(=O)c1cc2c(=O)n(C)c3ccccc3c2n1C (configuration not stated) -3.58%
